Reference: PubChem BioAssay (NCATS)
Inconclusive results are not listed. A number with no mark means an inactive call. Activity calls are given as the source filed them. Calls come from the whole dose curve; as a rule, active = well fitted curve in the direction sought with a large enough effect; inconclusive = small, poorly fitted or top-dose-only effect, or another doubt; inactive = no such curve, though single readings can be large; an effect the other way counts as inactive or inconclusive.

assay: qHTS of pediatric cancer cell lines to identify multiple opportunities for drug repurposing: Primary screen for U-2 OS cells (AID 1347096); details: U-2 OS viability, CellTiter-Glo luminescence, 48 h; series mostly up to 46 µM; activity change, negative = cytotoxic: at the top concentration;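 note: plate controls were DMSO wells for no effect and bortezomib positive control wells for full effect; nearly all actives have a fitted effect of over 50% in size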
Summary of the method: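 Cells (500-1,000/well) in growth media were settled 5 h at 37 degrees C, then given compounds for 48 h. Viability was read as CellTiter-Glo luminescence. Primary runs used MIPE at 11 points (0.78 nM-46 µM) and NPC at 8 points (0.59 nM-46 µM); follow-ups used 11 points.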

Point of comparison: CCCCCCCCCCCCCCCCCCN(C)C, “activity change, negative = cytotoxic” value -4.04%. Against it:
- CC1CC(=O)NN=C1c1ccc(NCC(C)(C)NCC(O)COc2cc(Cl)ccc2C#N)cc1 (stereo not given) — higher, 2%
- Clc1ccc2c(c1)Nc1ccccc1S2 — higher, 1.92%
- CCC1(c2cnc[nH]2)Cc2ccccc2C1 — lower, -6.82%
- O=[N+]([O-])c1cncn1CCN1CCOCC1 — higher, 19.1%
- CCO[C@H](Cc1ccc(OCCc2ccc(OS(C)(=O)=O)cc2)cc1)C(=O)O — higher, 10.9%
- CC1CCCCN1CCCOC(=O)c1ccc(OC2CCCCC2)cc1 (stereo not given) — lower, -18%
- CN(C)CCCOC1(Cc2ccccc2)CCCCCC1 — higher, 7.56%
- CCCCC(O)/C=C(C)/C=C/C=C/C(=O)N1CCCC1=O (stereo not given) — higher, 8.54%
- O=C1[C@@H]2[C@H]3CC[C@H](C3)[C@@H]2C(=O)N1CCCCN1CCN(c2ncccn2)CC1 — higher, 0.0797%
- CO[C@@]1(NC(=O)CSC[C@@H](N)C(=O)O)C(=O)N2C(C(=O)O)=C(CSc3nnnn3C)CS[C@@H]21 — higher, -3%
- C/C(=N/NC(=O)c1ccncc1)C(=O)O — higher, 2.53%

assay: qHTS of pediatric cancer cell lines to identify multiple opportunities for drug repurposing: Primary screen for Saos-2 cells (AID 1347097); details: Saos-2 viability, CellTiter-Glo ATP luminescence, 48 h; series mostly up to 46 µM; activity change, negative = cytotoxic: at the top concentration; note: nearly all actives have a fitted effect of over 40% in size; note: potency is the fitted concentration of half-maximal effect; for activity change, negative = cytotoxic: % is set by controls: 0 for no effect and ±100 for the full control effect
Summary of the method: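 Cells plated at 500-1,000/well in growth medium, compounds added after 5 h. MIPE tested at 11 points (from 0.78 nM), NPC at 8 points (from 0.59 nM). CellTiter-Glo luminescence after 48 h; concentration-response curves from primary screen.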

Point of comparison: NS(=O)(=O)c1cc2c(cc1Cl)CN(C1CCCCC1)C2=O, “activity change, negative = cytotoxic” value 5.21%. Against it:
- CCOC(=O)OCC/C(SC(=O)OCC)=C(\C)N(C=O)Cc1cnc(C)nc1N — lower, -28.6%
- CCc1cc(S(=O)(=O)O)c2cc(C(C)C)cccc1-2 — lower, -7.43%
- CC1c2ccccc2CN1NC(=O)c1ccc(Cl)c(S(N)(=O)=O)c1 (stereo not given) — lower, -7.11%
- CN(CC1(C)CCCO1)S(=O)(=O)c1ccc(Cl)c(S(N)(=O)=O)c1 (stereo not given) — higher, 23.2%
- C[C@H]1C[C@H]2[C@@H]3CCC4=CC(=O)C=C[C@]4(C)[C@H]3C(=O)C[C@]2(C)[C@@]1(O)C(=O)CO — higher, 31.3%
- CCCc1c2oc(C(=O)O)cc(=O)c2cc2c(=O)cc(C(=O)O)n(CC)c12 — lower, -28.2%
- COc1cc(OC)nc(O[C@H](C(=O)O)C(OC)(c2ccccc2)c2ccccc2)n1 — lower, -24.5%

In the case of CCCCCCCCCCCC[N+](C)(C)Cc1ccccc1, the Potency is reported as 4.73 µM (active).

assay: qHTS of pediatric cancer cell lines to identify multiple opportunities for drug repurposing: Primary screen for SK-N-SH cells (AID 1347098); details: SK-N-SH viability, CellTiter-Glo luminescence, 48 h; series mostly up to 57 µM; activity change, negative = cytotoxic: at the top concentration; note: nearly all actives have a fitted effect of over 65% in size; note: potency is the fitted concentration of half-maximal effect;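 for activity change, negative = cytotoxic: DMSO served as neutral control and bortezomib at 2.3 µM as positive control; % is set by controls: 0 for no effect and ±100 for the full control effect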
Summary of the method: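 Cells (500-1,000/well) rested 5 h, then received compounds for 48 h; metabolically active cells were measured by CellTiter-Glo luminescence. Final concentrations spanned up to 46 µM (MIPE, 11-point) or 0.59 nM-46 µM (NPC, 8-point) in primary screens, 11-point in follow-ups.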

Point of comparison: CC1(C)O[C@@H]2C[C@H]3[C@@H]4CCC5=CC(=O)C=C[C@]5(C)[C@@]4(F)[C@@H](O)C[C@]3(C)[C@]2(C(=O)CO)O1, “activity change, negative = cytotoxic” value 25.4%. Against it:
- C[C@@]12CCC[C@H]1[C@@H]1CC[C@H]3C[C@@H](O)CC[C@]3(C)[C@H]1CC2 — lower, 4.11%
- CCOC(=O)OCC/C(SC(=O)OCC)=C(\C)N(C=O)Cc1cnc(C)nc1N — lower, 1.73%
- CO/N=C(\C(=O)O)c1csc(NC(=O)CCl)n1 — lower, 4.63%
- Nc1ncnc2nc[nH]c12 — lower, 18.6%
- O=C(CCCl)NCc1ccccc1 — lower, 5.68%
- CC(C)(C)CC(=O)OCC(=O)[C@@]1(O)CC[C@H]2[C@@H]3CCC4=CC(=O)C=C[C@]4(C)[C@H]3[C@@H](O)C[C@@]21C — lower, 0.0277%
- O=C1Nc2cc(Cl)ccc2Oc2ccccc21 — lower, -1.98%
- CC(COc1ccccc1)NN (stereo not given) — lower, -2.11%
- CC(C)=CCC/C(C)=C/CC/C(C)=C/C(=O)OCC(=O)[C@@]1(O)CC[C@H]2[C@@H]3CCC4=CC(=O)C=C[C@]4(C)[C@H]3[C@@H](O)C[C@@]21C — lower, -0.222%
- CCc1cc(S(=O)(=O)O)c2cc(C(C)C)cccc1-2 — lower, -3.19%
- CC1c2ccccc2CN1NC(=O)c1ccc(Cl)c(S(N)(=O)=O)c1 (stereo not given) — lower, -8.74%
- O=C(O)c1[nH]n(-c2ccc(S(=O)(=O)O)cc2)c(=O)c1N=Nc1ccc(S(=O)(=O)O)cc1 — lower, -9.05%
- CC(CC(C#N)(c1ccccc1)C(C)C)N(C)C (stereo not given) — lower, 1.21%
- CN(CC1(C)CCCO1)S(=O)(=O)c1ccc(Cl)c(S(N)(=O)=O)c1 (stereo not given) — lower, 8.74%
- C[C@H]1C[C@H]2[C@@H]3CCC4=CC(=O)C=C[C@]4(C)[C@H]3C(=O)C[C@]2(C)[C@@]1(O)C(=O)CO — lower, -0.102%
- CC(=O)c1cc2ccccc2s1 — lower, -13.1%
- O=c1[nH]c(=O)n([C@H]2O[C@H](CO)[C@@H](O)[C@@H]2O)cc1/C=C\Br — lower, -7.59%
- O=C(c1ccco1)N1CCNCC1 — lower, 3.29%
- CCOC(=O)NNc1ccc(N(CC)CC(C)O)nn1 (stereo not given) — lower, -4.53%
- CC1CC(=O)NN=C1c1ccc(NCC(C)(C)NCC(O)COc2cc(Cl)ccc2C#N)cc1 (stereo not given) — lower, -14.8%
- Clc1ccc2c(c1)Nc1ccccc1S2 — lower, -11.7%
- CCC1(c2cnc[nH]2)Cc2ccccc2C1 — lower, -4.95%
- O=[N+]([O-])c1cncn1CCN1CCOCC1 — lower, -9.44%
- CCCc1c2oc(C(=O)O)cc(=O)c2cc2c(=O)cc(C(=O)O)n(CC)c12 — lower, -10.2%
- CCO[C@H](Cc1ccc(OCCc2ccc(OS(C)(=O)=O)cc2)cc1)C(=O)O — lower, -15.8%
- COc1cc(OC)nc(O[C@H](C(=O)O)C(OC)(c2ccccc2)c2ccccc2)n1 — lower, -20%
- CN(C)CCCOC1(Cc2ccccc2)CCCCCC1 — lower, -17.2%
- CCCCC(O)/C=C(C)/C=C/C=C/C(=O)N1CCCC1=O (stereo not given) — lower, -0.0092%
- NS(=O)(=O)c1cc2c(cc1Cl)CN(C1CCCCC1)C2=O — lower, 7.27%
- CO[C@@]1(NC(=O)CSC[C@@H](N)C(=O)O)C(=O)N2C(C(=O)O)=C(CSc3nnnn3C)CS[C@@H]21 — lower, -14.3%
- C/C(=N/NC(=O)c1ccncc1)C(=O)O — lower, 0.634%
- CCCCCCCCCCCCCCCCCCN(C)C — lower, 11.8%

With CCCCCCCCCCCC[N+](C)(C)Cc1ccccc1 the Potency was 15.4 µM (active).
